Inconclusive results are not listed. Entries that show only a call come without a potency. Calls of active or inactive are those of the source. The call rests on the fitted dose curve.

Among the data in PubChem BioAssay (Tox21) are Potency values, retold here.
Potency means the concentration at half of the fitted maximal effect.

The experiment can be described thus: p53 small molecule agonists, cell-based qHTS assay: qHTS cell viability counter screen (AID 1963581). Further: nearly all actives have a fitted effect of over 45% in size. The note with it: p53RE-bla HCT-116 viability, ATP luminescence, 16 h; series mostly up to 66 µM. An excerpt:
National Center for Advancing Translational Sciences [NCATS]
Division of Preclinical Innovation [DPI]
U.S. Environmental Protection Agency [EPA]
National Institutes of Environmental Health Sciences [NIEHS]
National Toxicology Program [NTP]
U.S. Food and Drug Administration [FDA]
p53, a tumor suppressor protein, is activated following cellular insult, including DNA damage and other cellular stresses. The activation of p53 regulates cell fate by inducing DNA repair, cell cycle arrest, apoptosis, or cellular senescence. The activation of p53, therefore, is a good indicator of DNA damage and other cellular stresses. The CellSensor p53RE-bla HCT-116 cell line (Invitrogen) contains a stably integrated beta-lactamase reporter gene under control of the p53 response elements. The activation of the reporter gene under culture conditions can be detected by fluorescence intensity. This cell line was used to screen the Tox21 compound library in a 1536-well plate format and to identify agonists that activate the p53 signaling pathway. The cytotoxicity of the Tox21 compound library against the p53 RE-bla HCT-116 cell line was tested in parallel by measuring the intra cellular ATP content in the same wells.
Tox21 Assay Protocol Summary:
The p53RE-bla cells were dispensed at 4,000 cells/5 ul/well in 1536-well black wall/clear bottom plates using a Multidrop dispenser. After the assay plates were incubated at a 37 C/5% CO2 incubator for 5 hours, 23 nL of compounds dissolved in DMSO, positive controls or DMSO only was transferred to the assay plate by a pin tool. The plates were incubated at 37 C for 16 hours. After 1 uL of LiveBLAzerTM B/G FRET substrate was added using a Flying Reagent Dispenser, the plates were incubated at room temperature for 2 hours, and fluorescence intensity was measured by an Envision plate reader. For cell viability readout that measures cytotoxicity, 4 ul/well of CellTiter-Glo reagent was added into the assay plates using a Flying Reagent Dispenser. After 30 min incubation at room temperature, the luminescence intensity in the plates was measured using a ViewLux plate reader.
`COc1ccc(C(c2ccc(OC)cc2)C(Cl)(Cl)Cl)cc1`: the Potency entry was “inactive”. Next, `CC(C)C(Nc1ccc(C(F)(F)F)cc1Cl)C(=O)OC(C#N)c1cccc(Oc2ccccc2)c1` (stereo not given): “inactive”. Next, `O=[N+]([O-])c1cccc2cccnc12`: “inactive”; `C(COCC1CO1)OCC1CO1` (stereo not given): “inactive”; `COP(=O)(OC)O/C(C)=C/C(=O)N(C)C`: “inactive”. Next, `COP(=S)(OC)Oc1nc(Cl)c(Cl)cc1Cl`: “inactive”; `O=C(OC1CCCCC1)c1ccccc1C(=O)OC1CCCCC1`: “inactive”; `CCOP(=O)(Sc1ccccc1)Sc1ccccc1`: “inactive”. In the case of `CCc1cc2c(s1)-n1c(C)nnc1CN=C2c1ccccc1Cl`, the Potency result is “inactive”. Next, `CCS(=O)(=O)CCSP(=O)(OC)OC`: “inactive”. Next, `OC(c1ccc(Cl)cc1)(c1ccc(Cl)cc1)C(Cl)(Cl)Cl`: “inactive”.

Turning to `CN(C1CCCCC1)C1CCCCC1`, the Potency result is “inactive”.

Turning to `C[C@]12CC[C@H]3[C@@H](CCC4=CC(=O)CC[C@@]43C)[C@@H]1CC[C@@H]2C(=O)O`, the Potency entry was “inactive”. Next, `CCC(OC(C)=O)C(CC(C)NC)(c1ccccc1)c1ccccc1` (stereo not given): “inactive”. Next, `CC(C)(O)c1cnn2c(-c3ccc(F)c(-c4c(F)cccc4C#N)c3)cnc2n1`: “inactive”; `CCCCN(CCCC)C(=S)S`: “inactive”.

In the case of `NC(=O)C(Cl)Cl`, the Potency result was “inactive”. Next, `O=C1C(Cl)C(CCl)CN1c1cccc(C(F)(F)F)c1` (stereo not given): “inactive”; `O=C(NC(=O)c1c(F)cccc1F)Nc1cc(Cl)c(F)c(Cl)c1F`: “inactive”. Next, `[C-]1=CC=CC1.[Cl][Zr+2][Cl].c1cc[cH-]c1`: “inactive”; `CCOP(=S)(OCC)SCS(=O)(=O)CC`: “inactive”.

Consider `S=C=Nc1cccc2ccccc12`, for which the Potency entry is “inactive”. Next, `C[C@H](CN1CCOCC1)C(C(=O)N1CCCC1)(c1ccccc1)c1ccccc1`: “inactive”; `SCc1ccccc1`: “inactive”. Next, `Oc1cccc(Cl)c1`: “inactive”; `COc1cc(Cl)c(OC)cc1Cl`: “inactive”. On to `BrC(Br)C(Br)(Br)Br`, for which the Potency result is “inactive”. Next, `CC(=O)C(Cl)C(=O)N(C)C` (stereo not given): “inactive”; `CCN(CCO)CCn1c(Cc2ccccc2)nc2c1c(=O)n(C)c(=O)n2C`: “inactive”. Next, `CCOP(=S)(S)OCC`: “inactive”; `[As]#[In]`: “inactive”; `COc1cccc(C(=O)CCN[C@@H](C)[C@H](O)c2ccccc2)c1`: “inactive”. Next, `CCCCOP(=O)(O)OCCCC`: “inactive”; `O=c1ssc(Cl)c1Cl`: “inactive”; `COP(=S)(OC)Oc1cc(Cl)c(I)cc1Cl`: “inactive”. On to `CCc1ccccc1N`, for which the Potency entry is “inactive”. Next, `CS(=O)(=O)c1cc(C(F)(F)F)ccc1C(=O)c1cnoc1C1CC1`: “inactive”. Next, `O=c1c(C2CC(c3ccc(-c4ccc(Br)cc4)cc3)Cc3ccccc32)c(O)sc2ccccc12` (stereo not given): 8.9 µM (active). Next, `ClC(Br)Br`: “inactive”. Turning to `CCOC(=O)C(SP(=S)(OC)OC)c1ccccc1` (stereo not given), the Potency entry was “inactive”.
